Source: PubChem BioAssay
Sampled rows, rich in hits. Any-hit rate of the full collection: about 27%.
CYP2C19 inh: human CYP2C19 inhibition; 96,000 compounds, 21% hits; CYP2C19 Supersomes, luciferin-H EGE luminescence, 30 min; P33261; inhibition, % at 5 µM;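 active = CYP2C19 inhibition above a set limit at 5 µM in the primary screen, cut at about 50% in these data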;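 also: plate controls were negative control wells for no effect and 2.5 mM tranylcypromine positive control for full effect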
CYP2C9 inh: inhibitors of human CYP2C9; P11712; inhibition, % at 5 µM; CYP2C9 Supersomes, luciferin-H conversion, luminescence; 96,000 compounds, 20% hits;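 active = blocking of liver enzyme CYP2C9 beyond about 50% at 5 µM, limit read from the data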
Target sequence (P11712 whole entry, looked up): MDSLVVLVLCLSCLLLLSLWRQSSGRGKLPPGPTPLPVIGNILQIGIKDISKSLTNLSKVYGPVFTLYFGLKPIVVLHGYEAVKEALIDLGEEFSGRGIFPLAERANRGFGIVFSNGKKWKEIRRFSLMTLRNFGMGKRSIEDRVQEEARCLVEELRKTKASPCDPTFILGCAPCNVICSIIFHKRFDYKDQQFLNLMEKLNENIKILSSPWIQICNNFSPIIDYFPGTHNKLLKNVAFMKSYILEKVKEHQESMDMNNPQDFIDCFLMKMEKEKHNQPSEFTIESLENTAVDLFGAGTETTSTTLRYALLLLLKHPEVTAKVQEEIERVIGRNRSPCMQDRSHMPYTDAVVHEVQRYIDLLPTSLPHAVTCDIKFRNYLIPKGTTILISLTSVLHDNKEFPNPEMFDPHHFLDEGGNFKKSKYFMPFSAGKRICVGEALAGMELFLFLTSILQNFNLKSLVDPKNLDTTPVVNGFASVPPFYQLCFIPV
CYP2C9 activ: CYP2C9 (human) activation | P11712 | recombinant CYP2C9, luciferin-H conversion, luminescence; stronger effect = higher value; factor 1 = untreated enzyme, 0 = blocked | activation factor at 5 µM | 96,000 compounds, 1.4% hits | AID 1024;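 active = activation factor of 2 or more for CYP2C9 at a 5 µM dose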;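 also: 0 = sulfaphenazole-blocked wells and 1 = vehicle-only wells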
sEH activator: increases human soluble epoxide hydrolase activity. purified human sEH enzymatic activity, activator screen. 91,000 compounds, 0.04% hits. activation, % at 2 µM. P34913; in the data active = activation above about 37%
CYP2C19 act: cytochrome P450 2C19 (human) activation. recombinant CYP2C19, luciferin-H EGE luminescence; stronger effect = higher value; 0 = fully inhibited enzyme, 1 = untreated enzyme. activation factor at 5 µM. 96,000 tested, under 10 active;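 active = activation factor of at least 2 at 5 µM in the primary screen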;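 also: 0 = wells with 2.5 mM tranylcypromine and 1 = vehicle-only wells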
sEH inhibitor: soluble epoxide hydrolase (human) inhibition. inhibition, % at 2 µM. recombinant human sEH enzymatic activity assay. 91,000 compounds, 0.34% hits. P34913. AID 707; in the data active = inhibition above about 80%
An asterisk follows results filed as active.

How did COc1ccc(N=C2S/C(=C\c3cc(C)n(C)c3C)C(=O)N2C)cc1 do in these assays?
CYP2C19 inh: 51*; CYP2C9 inh: 55*; CYP2C9 activ: 0.4; sEH activator: -6; CYP2C19 act: 0.5; sEH inhibitor: 4

How did Cc1ccc(N2CC(C(=O)N3CCCc4ccccc43)CC2=O)cc1 (stereo not given) do in these assays?
CYP2C19 inh: 68*; CYP2C9 inh: 96*; CYP2C9 activ: 0; CYP2C19 act: 0.3

How did CCN(C(=O)COc1ncnc2scc(-c3ccc(F)cc3)c12)C1CCS(=O)(=O)C1 (stereo not given) do in these assays?
CYP2C19 inh: 21; CYP2C9 inh: 2; CYP2C9 activ: 1; sEH activator: -5; CYP2C19 act: 0.8; sEH inhibitor: 2

How did CC(=O)Nc1ccc2c(c1)ncn2C1CCCCC1 do in these assays?
sEH activator: -5; sEH inhibitor: 10

What do the screens show for `COc1cc(C(=O)NCCC2=CCCCC2)cc(OC)c1OC`?
CYP2C19 inh: 75*; CYP2C9 inh: 32; CYP2C9 activ: 0.7; CYP2C19 act: 0.2

What do the screens show for `O=C1CC(c2ccco2)Cc2nc(N3CCN(Cc4ccc5c(c4)OCO5)CC3)ncc21` (stereo not given)?
CYP2C19 inh: 20; CYP2C9 inh: 27; CYP2C9 activ: 0.7; sEH activator: 7; CYP2C19 act: 0.8; sEH inhibitor: -8

How did CCOc1ccc2nc(Cl)c(/C=C/C(=O)c3ccco3)cc2c1 do in these assays?
CYP2C19 inh: 33; CYP2C9 inh: 53*; CYP2C9 activ: 0.5; sEH activator: 8; CYP2C19 act: 0.7; sEH inhibitor: -5

Results for COc1ccc(OCC(O)Cn2c(=N)n(Cc3ccccc3)c3ccccc32)cc1 (stereo not given) ?
CYP2C19 inh: 49; CYP2C9 inh: 22; CYP2C9 activ: 0.8; sEH activator: 21; CYP2C19 act: 0.5; sEH inhibitor: -18

What do the screens show for `COc1ccc(-c2cc(=O)oc3c(C)c(OCc4nn[nH]n4)ccc23)cc1`?
CYP2C19 inh: 79*; CYP2C9 inh: 97*; CYP2C9 activ: 0; sEH activator: -3; CYP2C19 act: 0.2; sEH inhibitor: 3

Results for O=c1ccccn1Cc1c(Cl)cccc1Cl ?
CYP2C19 inh: 14; CYP2C9 inh: 36; CYP2C9 activ: 0.6; sEH activator: 7; CYP2C19 act: 0.9; sEH inhibitor: -4

Results for O=S(=O)(c1cccs1)N1CN(Cc2ccccc2)c2nc3ccccc3nc21 ?
CYP2C19 inh: -12; CYP2C9 inh: 1; CYP2C9 activ: 1; sEH activator: 8; CYP2C19 act: 1.1; sEH inhibitor: -5

What do the screens show for `COC(=O)c1cccc(NC(=S)NCCC2=CCCCC2)c1`?
CYP2C19 inh: 40; CYP2C9 inh: 50; CYP2C9 activ: 0.5; sEH activator: -19; CYP2C19 act: 0.6; sEH inhibitor: 20

How did CNC(=O)c1ccccc1NC(=O)c1ccc(C)c(S(=O)(=O)N2CCCCC2)c1 do in these assays?
CYP2C19 inh: 70*; CYP2C9 inh: 62*; CYP2C9 activ: 0.4; sEH activator: 6; CYP2C19 act: 0.3; sEH inhibitor: -7

Results for Cc1ccc(CS(=O)(=O)CCC(=O)NCc2cccs2)cc1 ?
CYP2C19 inh: 26; CYP2C9 inh: 35; CYP2C9 activ: 0.6; sEH activator: 14; CYP2C19 act: 0.7; sEH inhibitor: -14

What do the screens show for `O=S(=O)(c1ccccc1)N1CCN(S(=O)(=O)c2ccccc2)C1`?
CYP2C19 inh: 94*; CYP2C9 inh: 67*; CYP2C9 activ: 0.3; sEH activator: -2; CYP2C19 act: 0.1; sEH inhibitor: 0

What do the screens show for `N#CCCCCn1c(-c2cncs2)nc2ccccc21`?
CYP2C19 inh: 56*; CYP2C9 inh: -9; CYP2C9 activ: 1.1; CYP2C19 act: 0.4

Results for COc1cc(Br)cc2cc(C(=O)N3CCN(c4ccccn4)CC3)c(=O)oc12 ?
CYP2C19 inh: 74*; CYP2C9 inh: 57*; CYP2C9 activ: 0.4; sEH activator: -9; CYP2C19 act: 0.3; sEH inhibitor: 10

Results for NC(=O)c1ccc(C(F)(F)F)n(Cc2cccc(Cl)c2)c1=O ?
CYP2C19 inh: 56*; CYP2C9 inh: 25; CYP2C9 activ: 0.7; sEH activator: -3; CYP2C19 act: 0.4; sEH inhibitor: 3

How did COc1cc(C2C(C(C)=O)=C(O)C(=O)N2c2ccc(C)cc2)ccc1O (stereo not given) do in these assays?
CYP2C19 inh: -14; CYP2C9 inh: 34; CYP2C9 activ: 0.7; sEH activator: -1; CYP2C19 act: 1.1; sEH inhibitor: 4

Results for O=c1[nH]c2ccccc2c(=O)n1Cc1ccco1 ?
CYP2C19 inh: 3; CYP2C9 inh: -8; CYP2C9 activ: 1.1; sEH activator: 1; CYP2C19 act: 1; sEH inhibitor: -3

What do the screens show for `Cn1cccc1Cc1nnc(SCC(=O)N2CCN(c3ccccc3)CC2)n1-c1ccc(F)cc1`?
CYP2C19 inh: 9; CYP2C9 inh: 12; CYP2C9 activ: 0.9; CYP2C19 act: 0.9

How did COc1ccc(-c2csc(NC(=O)CSc3nc(C)cs3)n2)cc1 do in these assays?
sEH activator: 0; sEH inhibitor: 2

What do the screens show for `CCOC(=O)/C(C(C)=O)=C1/OC(=O)c2ccccc21`?
CYP2C19 inh: -10; CYP2C9 inh: -1; CYP2C9 activ: 1; sEH activator: 4; CYP2C19 act: 1.1; sEH inhibitor: -5

Results for Cc1nc2ccc(NC3=NCCCCC3)cc2s1 ?
CYP2C19 inh: -3; CYP2C9 inh: -3; CYP2C9 activ: 1; sEH activator: 2; CYP2C19 act: 1; sEH inhibitor: 0

What do the screens show for `C1=C(c2ccccc2)N2CCN=C2S1`?
CYP2C19 inh: 2; CYP2C9 inh: 7; CYP2C9 activ: 0.9; sEH activator: 2; CYP2C19 act: 1; sEH inhibitor: 0

How did CCOC(=O)C1=C(C)N(C)C(=O)NC1c1c(C)nn(-c2ccc(C)cc2)c1Cl (stereo not given) do in these assays?
CYP2C19 inh: 83*; CYP2C9 inh: 74*; CYP2C9 activ: 0.3; sEH activator: 0; CYP2C19 act: 0.2; sEH inhibitor: 2

How did CN1C(=O)C(=C2CCCCCC2)SC1=S do in these assays?
CYP2C19 inh: 14; CYP2C9 inh: 10; CYP2C9 activ: 0.9; CYP2C19 act: 0.9

How did O=C(COc1ccc(Br)cc1CO)Nc1ccccc1 do in these assays?
CYP2C19 inh: 89*; CYP2C9 inh: 71*; CYP2C9 activ: 0.3; sEH activator: 7; CYP2C19 act: 0.1; sEH inhibitor: -6

Results for CCOc1cc(/C=C2\N=C(SCC)SC2=O)cc([N+](=O)[O-])c1OC(C)=O ?
CYP2C19 inh: -8; CYP2C9 inh: 72*; CYP2C9 activ: 0.3; sEH activator: 2; CYP2C19 act: 1.1; sEH inhibitor: -4

How did C=CCN(C(=O)CNC(=O)c1ccco1)C(C(=O)NC1CCCCC1)c1ccccc1 (stereo not given) do in these assays?
CYP2C19 inh: 83*; CYP2C9 inh: 70*; CYP2C9 activ: 0.3; sEH activator: -22; CYP2C19 act: 0.2; sEH inhibitor: 22
